Data reported in PubChem BioAssay.

How the values were obtained:
[1] = test system: Human papillomavirus type 1a protein E7 (residues 44-93); assay: small molecules binding HPV E7 44-93 – biochemical, small-molecule microarray, residues 44-93, 635 nm fluorescence, primary screen (AID 1108); conditions: fluorescence 635 nm, higher = more signal;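 also: E7 fragment applied at 1 µg/mL in TBST for 1 h at 4 C; score combines spot fluorescence with its signal to noise ratio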
[2] = hepatitis C replication reporter changes, two-sided – Huh7 cells, luciferase reporter, HCV replication inhibitor project, primary screen (AID 1109); conditions: Huh7 HCV replicon luciferase reporter, 48 h; higher = more signal;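 also: huh7 hepatoma cells harbouring a luciferase neomycin HCV replicon reporter; luciferase luminescence as measure of HCV replicon replication; test concentration not given here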
[3] = molecular target: Left-right determination factor 2 (Homo sapiens) (UniProt O00292); assay: small molecules binding LEFTY2 protein – biochemical, small-molecule microarray, 635 nm fluorescence scan, primary screen (AID 1110); conditions: higher = more signal
Sequence of Left-right determination factor 2 (Homo sapiens) (O00292 whole entry, looked up): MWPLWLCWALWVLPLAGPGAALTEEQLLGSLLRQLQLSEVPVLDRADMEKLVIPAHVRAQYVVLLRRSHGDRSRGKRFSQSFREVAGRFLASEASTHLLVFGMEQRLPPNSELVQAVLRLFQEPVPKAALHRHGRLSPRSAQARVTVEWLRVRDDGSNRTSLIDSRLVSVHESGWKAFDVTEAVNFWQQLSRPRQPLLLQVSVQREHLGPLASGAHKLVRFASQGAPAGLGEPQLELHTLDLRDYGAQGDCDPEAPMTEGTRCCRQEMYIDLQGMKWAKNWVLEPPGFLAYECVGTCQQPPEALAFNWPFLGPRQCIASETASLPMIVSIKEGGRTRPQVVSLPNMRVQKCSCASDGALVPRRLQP

[4] = molecular target: Calmodulin-1 (Homo sapiens) (UniProt P0DP23); assay: small molecules binding calmodulin-1 with EGTA – biochemical, small-molecule microarray, Cy5-labelled CALM1, profiling panel (AID 1111); conditions: Cy5-CALM1 binding fluorescence, higher = more signal;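 also: labelled calmodulin applied in Tris saline Tween buffer holding calcium plus EGTA and DTT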
[5] = molecular target: Calmodulin-1 (Homo sapiens) (UniProt P0DP23); assay: small molecules binding Ca-loaded calmodulin-1 – biochemical, small-molecule microarray, Cy5-labelled CALM1, plus calcium, artefact control for SMM control-protein annotation, profiling panel (AID 1112); conditions: Cy5-CALM1 binding fluorescence, higher = more signal;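 also: score merges spot fluorescence with signal to noise from triplicate slides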
[6] = probe aWnt5a binding to arrayed compounds – biochemical, biotinylated probe, 635/667 nm fluorescence, primary screen (AID 1113); conditions: small-molecule microarray, higher = more signal;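 also: score merges 667 nm fluorescence intensity with signal-to-noise per printed feature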
[7] = probe aShh binding to arrayed compounds – biochemical, biotinylated probe, 635/667 nm fluorescence, primary screen (AID 1114); conditions: small-molecule microarray, higher = more signal;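 also: probe is biotin-labelled aShh protein from a stem cell growth factor screen; measures binding of labelled protein to compounds printed on the slide; score merges feature fluorescence at 667 nm with signal-to-noise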
[8] = probe aNog binding to arrayed compounds – biochemical, biotinylated probe, 635/667 nm fluorescence, primary screen (AID 1115); conditions: small-molecule microarray, higher = more signal;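 also: probe is biotinylated aNog protein used at 0.15 µg/mL for 1 h at 4 C; z-score combines 667 nm fluorescence of each spot with its signal to noise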
[9] = molecular target: Torsin-1A-interacting protein 1 (Homo sapiens) (UniProt Q5JTV8); assay: compound microarray binding of lysate hLAP1 – cell lysate, small-molecule microarray, COS7 lysate, 635/667 nm fluorescence, primary screen (AID 1116); conditions: 635 nm fluorescence, higher = more signal
Sequence of Torsin-1A-interacting protein 1 (Homo sapiens) (Q5JTV8 whole entry, looked up): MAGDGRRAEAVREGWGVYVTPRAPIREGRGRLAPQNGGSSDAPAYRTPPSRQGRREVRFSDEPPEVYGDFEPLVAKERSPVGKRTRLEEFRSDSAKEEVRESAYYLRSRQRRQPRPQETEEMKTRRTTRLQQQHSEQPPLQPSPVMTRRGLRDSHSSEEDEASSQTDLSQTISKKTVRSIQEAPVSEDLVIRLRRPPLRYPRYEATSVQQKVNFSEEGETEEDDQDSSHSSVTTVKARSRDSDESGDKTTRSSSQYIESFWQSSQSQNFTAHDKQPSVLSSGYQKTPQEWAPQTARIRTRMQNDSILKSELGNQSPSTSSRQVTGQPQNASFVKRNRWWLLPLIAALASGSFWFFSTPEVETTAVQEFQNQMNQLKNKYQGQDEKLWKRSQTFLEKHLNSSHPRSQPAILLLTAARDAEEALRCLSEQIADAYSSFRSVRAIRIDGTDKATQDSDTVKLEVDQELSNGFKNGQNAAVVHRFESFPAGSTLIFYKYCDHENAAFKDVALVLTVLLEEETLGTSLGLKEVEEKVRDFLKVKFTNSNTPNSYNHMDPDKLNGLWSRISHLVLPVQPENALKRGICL

[10] = molecular target: Alpha-bungarotoxin (Bungarus multicinctus) (UniProt P60615); assay: compounds binding labelled alpha-BTX control protein – biochemical, small-molecule microarray, Alexa647 label, 635/667 nm fluorescence, artefact control for SMM control protein annotation, profiling panel (AID 1117); conditions: alpha-BTX-A647 binding fluorescence, higher = more signal
Sequence of Alpha-bungarotoxin (Bungarus multicinctus) (P60615 whole entry, looked up): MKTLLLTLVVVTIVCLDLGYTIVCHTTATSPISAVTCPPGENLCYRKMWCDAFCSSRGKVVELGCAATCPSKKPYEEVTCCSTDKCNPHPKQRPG

SMILES	composite z-score [1]	z-score [2]	composite z-score [3]	composite z-score [4]	composite z-score [5]	composite z-score [6]	composite z-score [7]	composite z-score [8]	composite z-score [9]	composite z-score [10]
COCC(=C=CC[C@H](O)c1ccc(CO)o1)CCO	0.76	-0.793	0.173	-0.0876	-0.249	0.0108	-0.0119	0.502	-0.0673	0.818
N#Cc1ccc(NN2C(C(O)c3ccc(Br)cc3)C=CC3C(=O)N(c4ccccc4)C(=O)C32)cc1 (stereo not given)	-1.46	-0.431	0.503	1.53	0.141	0.234	0.162	2.03	1.14	2.36
C=C[C@H]1C(C(=O)OCC)=CC[C@@H](c2ccccc2)N1S(=O)(=O)c1ccc(C)cc1	1.4	-2.78	0.0641	0.577	-0.0986	0.0077	-0.181	-0.289	0.325	0.621
COC(=O)[C@@]1(Cc2ccc(F)cc2)[C@H]2c3cc(C(=O)N4CCCC4)n(Cc4ccc(C)c(F)c4F)c3C[C@H]2CN1C(=O)c1ccccc1	-0.751	-0.914	-0.419	0.344	0.612	-0.119	-0.0813	0.935	0.65	-0.106
CC(C)C(O)C1C=CC2C(=O)N(c3ccccc3)C(=O)C2N1Nc1ccccc1 (stereo not given)	1.5	-0.831	0.138	1.71	0.325	0.0324	-0.156	1.32	1.1	1.23
C=CCC(OC(C)=O)[C@@H]1[C@@H](N(Cc2ccc(-c3cccc(C(F)(F)F)c3)o2)C(=O)c2ccc(-c3ccccc3)cc2)c2cc(OCCCO)ccc2N1C(=O)Cc1ccc2ccccc2c1 (stereo not given in full)	-0.267	-1.09	-0.458	-0.248	0.277	-0.0981	0.0204	-0.144	-0.115	-0.153
CS(=O)(=O)CCOC(=O)C1=CC(CCCO)=CC(c2ccc(CN3CCCC3)cc2)N(Cc2sc3ccccc3c2Cl)C=C1C(=O)OCCS(C)(=O)=O (stereo not given)	0.611	-2.64	1.12	2.26	0.91	-0.0297	0.318	1.49	2.83	2.86
CC1CC/C=C\[C@H]2OC34C=CCN(C(C)(C)C)C(=O)[C@H]3N(CCCCCO)C(=O)[C@@H]4C2C(=O)O1 (stereo not given in full)	-1.33	0.095	-0.464	-0.835	-0.517	-0.199	-0.283	-0.0105	-0.348	-1.25
COc1ccc(C#Cc2ccc3c(c2)[C@]2(C(=O)N3)[C@H](c3ccc(OCCO)cc3)N3[C@H](c4ccccc4)[C@H](c4ccccc4)OC(=O)[C@H]3[C@@H]2C(=O)NC[C@H](O)c2ccccc2)cc1	1.43	-2.21	0.428	1.12	-0.126	-0.0462	-0.0146	-0.157	0.64	1.87
COCCCNC(=O)[C@@]1(CCC(=O)OC(C)(C)C)N=C(c2ccc(OCCCO)cc2)O[C@H]1c1ccccc1N=[N+]=[N-]	0.515	1.46	0.473	2.01	0.807	0.302	0.0326	-0.261	2.32	1.71
CCCC[C@@H](O)C1=C(COC)C[C@H]2C(=O)N(C)C(=O)[C@H]2[C@H]1CO	0.0944	-0.338	0.822	-0.419	-0.573	-0.0417	-0.138	-0.267	0.13	-0.165
CCCCN1CC=CC23O[C@@H]4/C=C\CCC(C)OC(=O)C4[C@H]2C(=O)N(CCCO)[C@@H]3C1=O (stereo not given in full)	-0.169	-0.398	-0.949	-0.0083	0.458	-0.252	0.535	-0.362	-0.318	-0.566
C=C(COC)C(=O)CC[C@@H](OC(C)=O)c1cccc(OCCO)c1	-0.297	-2.41	-0.278	-0.582	-0.909	-0.0403	-0.214	-0.0827	0.578	-0.485
COCCOC(=O)N1C(=O)[C@@]2(c3cc(C#CC4(O)CCCCCC4)ccc31)[C@H](C(=O)Nc1nc3ccccc3s1)[C@H]1C(=O)O[C@H](c3ccccc3)[C@H](c3ccccc3)N1[C@@H]2c1ccc(O)cc1	1.37	-0.895	1	1.29	0.102	-0.18	-0.0849	-0.188	0.286	1.1
CC(CO)N1C(=O)[C@]2(C)C3C(=O)OCCC/C=C\[C@H]3OC23C=CCN(c2ccc(Cl)cc2)C(=O)[C@@H]13 (stereo not given in full)	-0.886	0.636	-0.945	-0.275	0.079	-0.0573	-0.243	-0.318	-0.549	-0.358
C=CCC(OC(C)=O)[C@@H]1[C@@H](N(Cc2cccc3ccccc23)C(=O)Cc2ccc(OC)cc2)c2cc(OCCCO)ccc2N1C(=O)c1ccc(-c2ccccc2)cc1 (stereo not given in full)	-0.446	0.321	-0.279	-0.228	0.726	-0.157	-0.156	0.546	0.435	0.28
CCC#CCN(Cc1ccccc1Br)[C@H](/C=C/C1CC1)[C@@H](O)Cc1ccccc1	-1.04	-2.19	-0.398	-0.414	-0.659	-0.197	-0.214	-0.209	-0.675	-0.229
CCCNC(=O)[C@@H]1c2ccccc2C(=O)N(Cc2ccc(OC(F)(F)F)cc2)[C@H]1c1ccc(CO)cc1	0.957	-0.808	-0.144	0.222	0.237	0.0077	0.292	0.0303	0.448	0.102
CCOC(=O)[C@@H]1CCCCN1C(=O)C(=O)OC	0.5	-0.583	0.449	-0.499	-0.305	-0.0684	-0.0904	-0.158	-0.274	0.154
COc1cc2c(cc1O)C(C1CC1)N(C)CC2 (stereo not given)	-1.01	-0.817	-0.893	-1.01	-0.193	-0.0101	-0.24	-0.139	-0.431	-1.72
CN(C)C(=O)[C@]1(Cc2ccccc2CN=[N+]=[N-])N=C(c2ccc(OCCCO)cc2)O[C@@H]1c1ccccc1	1.47	-3.37	-0.0728	1.56	0.596	0.0337	0.792	1.05	1.39	1.92
COC(=O)[C@@]1(Cc2ccc(OC)cc2)[C@H]2c3cc(C(=O)N4CCCC4)n(CCc4c[nH]c5ccc(OC)cc45)c3C[C@H]2CN1C(=O)c1ccccc1	0.113	-1.93	0.221	2.28	1.46	0.155	0.504	1.54	2.19	1.38
Cc1cc(C)c(C(O)C2C=CC3C(=O)N(c4ccccc4)C(=O)C3N2Nc2ccccc2F)c(C)c1 (stereo not given)	0.0453	0.937	-0.636	0.139	-0.0086	0.184	0.282	1.32	0.563	0.505
CO[C@H]1O[C@H](CO)[C@@H](OC(=O)Nc2ccc3c(c2)OCO3)[C@H](OC(=O)Nc2ccc3c(c2)OCO3)[C@@H]1OC(=O)Nc1ccc2c(c1)OCO2	1.49	0.158	0.472	1.88	-0.745	0.0618	0.313	0.909	1.25	1.7
CCCCCCCCCCC(O)C1C=CC2C(=O)N(c3ccccc3)C(=O)C2N1Nc1ccc(C#N)cc1 (stereo not given)	1.38	-1.57	-0.157	2.48	1.19	0.203	-0.164	-0.889	1.47	1.19
CCCC[C@@H](O)C1=C(COc2ccccc2)C[C@H]2C(=O)N(Cc3ccccc3)C(=O)[C@H]2[C@H]1CO	0.207	-2.3	0.321	0.422	-0.451	-0.161	-0.214	-0.213	0.176	1.29
COC(=O)C1=CC(CCCO)=CC(c2cccs2)N(Cc2cccc(OC(F)(F)F)c2)C=C1C(=O)OC (stereo not given)	0.91	-1.88	0.151	2.05	0.804	-0.0194	0.0121	0.145	2.41	1.02
